# Data: PubChem BioAssay AID1159580 (chemical genetic matrix, 2015)
# About 2,000 (36%) of roughly 5,500 compounds were called active. Inconclusive results (about 18%) are left out. Some of the results follow. Unmarked numbers belong to inactive results. Cut-off read from the data, not from the text of the source: active = normalized growth mostly below about 0.91 (no sharp cut-off); inconclusive = no clear call, values can overlap the other calls; inactive = mostly above about 0.92.
# Experiment: chemical genetic growth profiling, strain panel (AID 1159580);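 note: tested at 20 µM; growth read once vehicle control cultures reached saturation at 30 °C; 1 = growth at the plate median or of vehicle wells; lower values mean less growth of the strain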
# Settings: S. cerevisiae deletion strains, growth OD
# [1] = locus YDL101C, strain DUN1, stronger effect = lower value
# [2] = locus YHR030C, strain SLT2, stronger effect = lower value
compound,measurement,setting,value
Cc1cc(NC(=O)c2c(-c3c(Cl)cccc3Cl)noc2C)c([N+](=O)[O-])cc1C,normalized growth,"locus YAL013W, strain DEP1, stronger effect = lower value",1.01
same,normalized growth,"locus YBR229C, strain ROT2, stronger effect = lower value",1.01
same,normalized growth,[1],1.08
same,normalized growth,"locus YDR150W, strain NUM1, stronger effect = lower value",1.03
same,normalized growth,"locus YEL061C, strain CIN8, stronger effect = lower value",1
same,normalized growth,"locus YGR078C, strain PAC10, stronger effect = lower value",1.04
same,normalized growth,"locus YGR229C, strain SMI1, stronger effect = lower value",0.975
same,normalized growth,[2],1.02
same,normalized growth,"locus YHR087W, strain rtc3, stronger effect = lower value",0.969
same,normalized growth,"locus YJR043C, strain POL32, stronger effect = lower value",1.02
same,normalized growth,"locus YJR075W, strain HOC1, stronger effect = lower value",1
same,normalized growth,"locus YLR039C, strain RIC1, stronger effect = lower value",1.04
same,normalized growth,"locus YLR058C, strain SHM2 (second series), stronger effect = lower value",0.983
same,normalized growth,"locus YLR085C, strain ARP6, stronger effect = lower value",0.999
same,normalized growth,"locus YLR262C, strain YPT6, stronger effect = lower value",0.967
same,normalized growth,"locus YML094W, strain GIM5, stronger effect = lower value",0.992
same,normalized growth,"locus YMR219W, strain ESC1, stronger effect = lower value",0.992
same,normalized growth,"locus YMR263W, strain SAP30, stronger effect = lower value",1.04
same,normalized growth,"locus YNL153C, strain GIM3, stronger effect = lower value",1.04
same,normalized growth,"locus YNL298W, strain CLA4 (second series), stronger effect = lower value",1.04
same,normalized growth,"locus YNL322C, strain KRE1, stronger effect = lower value",0.981
same,normalized growth,"locus YNR030W, strain Alg12, stronger effect = lower value",0.975
same,normalized growth,"locus YOL006C, strain TOP1, stronger effect = lower value",0.987
same,normalized growth,"locus YPL055C, strain LGE1, stronger effect = lower value",0.996
same,normalized growth,"locus YPL241C, strain CIN2, stronger effect = lower value",1.01
same,normalized growth,"locus YPR135W, strain CTF4, stronger effect = lower value",0.995
CC(C)(C)c1ccc(C(=O)NNc2c(Cl)cccc2Cl)cc1,normalized growth,"locus YAR019C, strain CDC15, stronger effect = lower value",0.977
same,normalized growth,"locus YBL105C, strain PKC1, stronger effect = lower value",0.952
same,normalized growth,"locus YBR135W, strain CKS1, stronger effect = lower value",0.948
same,normalized growth,"locus YBR136W, strain MEC1, stronger effect = lower value",0.97
same,normalized growth,"locus YBR160W, strain CDC28, stronger effect = lower value",0.958
same,normalized growth,"locus YDL017W, strain CDC7, stronger effect = lower value",0.973
same,normalized growth,"locus YDL028C, strain MPS1, stronger effect = lower value",0.98
same,normalized growth,[1],0.985
same,normalized growth,"locus YDL108W, strain KIN28, stronger effect = lower value",0.965
same,normalized growth,"locus YDL132W, strain cdc53, stronger effect = lower value",0.968
same,normalized growth,"locus YDL214C, strain PRR2, stronger effect = lower value",0.9
same,normalized growth,"locus YDR052C, strain DBF4, stronger effect = lower value",0.974
same,normalized growth,"locus YDR054C, strain cdc34, stronger effect = lower value",0.981
same,normalized growth,"locus YDR226W, strain ADK1, stronger effect = lower value",0.986
same,normalized growth,"locus YDR477W, strain SNF1, stronger effect = lower value",0.948
same,normalized growth,"locus YER123W, strain YCK3, stronger effect = lower value",0.904
same,normalized growth,"locus YER133W, strain GLC7, stronger effect = lower value",0.939
same,normalized growth,"locus YFL009W, strain cdc4, stronger effect = lower value",0.975
same,normalized growth,"locus YFL029C, strain CAK1, stronger effect = lower value",0.978
same,normalized growth,"locus YFR003C, strain YPI1, stronger effect = lower value",0.974
same,normalized growth,"locus YFR019W, strain FAB1, stronger effect = lower value",0.933
same,normalized growth,"locus YFR028C, strain CDC14, stronger effect = lower value",0.973
same,normalized growth,"locus YGR040W, strain KSS1, stronger effect = lower value",0.918
same,normalized growth,"locus YGR052W, strain FMP48, stronger effect = lower value",0.946
same,normalized growth,"locus YGR092W, strain DBF2, stronger effect = lower value",0.894
same,normalized growth,[2],0.864
same,normalized growth,"locus YHR079C, strain IRE1, stronger effect = lower value",0.885
same,normalized growth,"locus YHR082C, strain KSP1, stronger effect = lower value",0.974
same,normalized growth,"locus YHR205W, strain SCH9, stronger effect = lower value",0.86
same,normalized growth,"locus YIL147C, strain SLN1, stronger effect = lower value",0.974
same,normalized growth,"locus YJL095W, strain BCK1, stronger effect = lower value",0.898
same,normalized growth,"locus YJL128C, strain PBS2, stronger effect = lower value",0.878
same,normalized growth,"locus YJL157C, strain FAR1, stronger effect = lower value",0.88
same,normalized growth,"locus YJR016C, strain ILV3, stronger effect = lower value",0.966
same,normalized growth,"locus YJR066W, strain TOR1 (second series), stronger effect = lower value",0.868
same,normalized growth,"locus YJR066W, strain TOR1, stronger effect = lower value",0.959
same,normalized growth,"locus YKL048C, strain ELM1, stronger effect = lower value",0.954
same,normalized growth,"locus YKL067W, strain YNK1, stronger effect = lower value",0.892
same,normalized growth,"locus YKL101W, strain HSL1, stronger effect = lower value",0.89
same,normalized growth,"locus YKL193C, strain SDS22, stronger effect = lower value",0.974
same,normalized growth,"locus YKL203C, strain TOR2, stronger effect = lower value",1.01
same,normalized growth,"locus YLR113W, strain HOG1, stronger effect = lower value",0.726 (active)
same,normalized growth,"locus YLR133W, strain CKI1, stronger effect = lower value",0.89
same,normalized growth,"locus YLR403W, strain SFP1, stronger effect = lower value",0.893
same,normalized growth,"locus YML070W, strain DAK1, stronger effect = lower value",0.862
same,normalized growth,"locus YMR001C, strain CDC5, stronger effect = lower value",0.971
same,normalized growth,"locus YMR205C, strain PFK2 (second series), stronger effect = lower value",0.888
same,normalized growth,"locus YMR277W, strain FCP1, stronger effect = lower value",0.971
same,normalized growth,"locus YNL006W, strain LST8, stronger effect = lower value",0.978
same,normalized growth,"locus YNL020C, strain ARK1, stronger effect = lower value",0.889
same,normalized growth,"locus YNL161W, strain CBK1, stronger effect = lower value",0.981
same,normalized growth,"locus YNL183C, strain NPR1, stronger effect = lower value",0.887
same,normalized growth,"locus YNL207W, strain RIO2, stronger effect = lower value",0.974
same,normalized growth,"locus YNL222W, strain SSU72, stronger effect = lower value",0.969
same,normalized growth,"locus YNL307C, strain MCK1 (second series), stronger effect = lower value",0.902
same,normalized growth,"locus YOL078W, strain AVO1, stronger effect = lower value",0.967
same,normalized growth,"locus YOL136C, strain PFK27, stronger effect = lower value",0.85
same,normalized growth,"locus YOR061W, strain CKA2, stronger effect = lower value",0.874
same,normalized growth,"locus YOR119C, strain RIO1, stronger effect = lower value",0.985
same,normalized growth,"locus YOR231W, strain MKK1, stronger effect = lower value",0.832
same,normalized growth,"locus YOR329C, strain SCD5, stronger effect = lower value",0.981
same,normalized growth,"locus YPL031C, strain PHO85, stronger effect = lower value",0.935
same,normalized growth,"locus YPL153C, strain RAD53, stronger effect = lower value",0.92
same,normalized growth,"locus YPL204W, strain HRR25, stronger effect = lower value",0.947
same,normalized growth,"locus YPL209C, strain IPL1, stronger effect = lower value",0.968
same,normalized growth,"locus YPL256C, strain CLN2, stronger effect = lower value",0.834 (active)
same,normalized growth,"locus YPR025C, strain CCL1, stronger effect = lower value",0.962
same,normalized growth,"locus YPR106W, strain ISR1, stronger effect = lower value",0.944
same,normalized growth,"locus YPR111W, strain DBF20, stronger effect = lower value",0.995
same,normalized growth,"strain NNK1, stronger effect = lower value",0.943
same,normalized growth,"strain TSCII, stronger effect = lower value",0.972
